FBA Mtb inh: inhibitors of M. tuberculosis fructose-bisphosphate aldolase; purified M. tuberculosis FBA, fluorescence read-out; 2.3% of 360,000 active; inhibition, % at 1 µM; P9WQA3; in the data active = inhibition above about 27%;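 also: 0% = vehicle and 100% = reference inhibitor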
Target sequence (P9WQA3 whole entry, looked up): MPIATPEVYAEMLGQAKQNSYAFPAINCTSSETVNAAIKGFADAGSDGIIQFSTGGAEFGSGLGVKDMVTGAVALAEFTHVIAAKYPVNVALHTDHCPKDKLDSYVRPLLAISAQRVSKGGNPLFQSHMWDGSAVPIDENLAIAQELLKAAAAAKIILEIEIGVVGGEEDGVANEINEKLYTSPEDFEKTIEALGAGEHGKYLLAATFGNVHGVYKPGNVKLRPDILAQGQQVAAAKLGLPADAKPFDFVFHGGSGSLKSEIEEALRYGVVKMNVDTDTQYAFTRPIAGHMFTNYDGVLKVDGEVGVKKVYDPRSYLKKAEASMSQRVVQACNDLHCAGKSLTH
PrPC TRFRET: cell surface PrPC inhibition, primary TR-FRET screen | inhibition, % at 13.8 µM | TR-FRET read-out | 0.43% of 370,000 active | P04156; in the data active = inhibition above about 24%; also: 0% = median of the test wells and 100% = reference compound wells
Vc quorum ag: induces V. cholerae light production without autoinducers | V. cholerae BH1578 lux reporter, luminescence, 6 h | activation, % at 18.7 µM | 0.16% of 350,000 active | AID 588436; in the data active = activation mostly above about 9.7%, no sharp cut-off
GDH-TPI counter: inhibits GDH-TPI coupling enzymes, artifact for Mtb FBA screen; GDH-TPI coupled enzyme counterscreen, NADH absorbance; inhibition, % at 4.8 µM; 1.2% of 360,000 active; AID 588335; in the data active = inhibition above about 30%;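 also: 0% = DMSO wells and 100% = wells lacking the enzyme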
3CLpro inhibitor: SARS-CoV 3CLpro protease inhibition. P0C6X7. recombinant SARS-CoV 3CLpro, quenched FRET peptide cleavage. inhibition, % at 6 µM. 0.14% of 290,000 active. AID 1706; in the data active = inhibition above about 12%
The depositor's hits bear a star. Hits are enriched below; roughly 3.9% of the tested compounds scored in any of these assays.

Screening COc1ccc(C(=O)CC(c2ccccc2)S(=O)(=O)c2ccc(C)cc2)cc1 (stereo not drawn) returned 3CLpro inhibitor -1.
For CCc1nnc(NC(=O)c2ccc(NS(=O)(=O)c3ccccc3)cc2)s1 the results were FBA Mtb inh 10, PrPC TRFRET -3, Vc quorum ag 0, GDH-TPI counter 34* and 3CLpro inhibitor 5.
O=C1CCCN1c1ccc(S(=O)(=O)NCCOc2ccccc2)cc1 was read as FBA Mtb inh -11, PrPC TRFRET 2, Vc quorum ag inactive, GDH-TPI counter 10 and 3CLpro inhibitor 0.
COc1cc(C(=O)Nc2ccc(OCC(=O)N3CCOCC3)cc2C)cc(OC)c1OC was read as FBA Mtb inh 1, PrPC TRFRET -11, Vc quorum ag -4, GDH-TPI counter 11 and 3CLpro inhibitor -8.
O=c1cn[nH]c2ccccc12 was read as FBA Mtb inh 8, PrPC TRFRET -15, Vc quorum ag 0, GDH-TPI counter 9 and 3CLpro inhibitor -5.
For COc1ccccc1N1CCN(C(=O)CSc2nc(-c3ccco3)cc(C(F)(F)F)n2)CC1 the results were FBA Mtb inh 0, PrPC TRFRET -5, Vc quorum ag 1, GDH-TPI counter 32* and 3CLpro inhibitor -1.
Screening O=C(COc1ccccc1)Nc1cccc(-c2cn3cccnc3n2)c1 returned FBA Mtb inh active, PrPC TRFRET -5, Vc quorum ag 0, GDH-TPI counter 2 and 3CLpro inhibitor -4.
`CCCn1c(SCC(=O)Nc2nonc2C)nnc1-c1ccoc1C` gave FBA Mtb inh active, PrPC TRFRET 0, Vc quorum ag 0, GDH-TPI counter -1 and 3CLpro inhibitor -7.
`CC(=O)Nc1ccc(Nc2cc(C)nc3ccccc23)cc1` gave FBA Mtb inh -1, PrPC TRFRET -4, Vc quorum ag inactive and GDH-TPI counter 38*.
For C[C@H]1CCC[C@H](O)CC(=O)c2c(O)cc(O)cc2CC(=O)O1 the results were PrPC TRFRET 5.
`O=C(NCc1cccs1)C1C(=O)Nc2ccccc2C(=O)N1Cc1ccccc1` (stereo not drawn) gave PrPC TRFRET 5.
CCn1cc(/C=C(\NC(=O)c2ccc(OC)c(OC)c2)C(=O)NCCCN2CCOCC2)c2ccccc21 was read as FBA Mtb inh 3, PrPC TRFRET 4, Vc quorum ag inactive, GDH-TPI counter 41* and 3CLpro inhibitor 2.
Screening CCC(=O)N1CCc2cc(S(=O)(=O)CCC(=O)N3CCN(c4ccc(C(C)=O)cc4)CC3)ccc21 returned FBA Mtb inh 0, PrPC TRFRET 0, Vc quorum ag 0, GDH-TPI counter 19 and 3CLpro inhibitor -7.
`N#C/C(=C(\O)c1cc(Cl)sc1Cl)c1nc2ccccc2[nH]1` gave FBA Mtb inh 0, PrPC TRFRET 11, Vc quorum ag 1, GDH-TPI counter 39* and 3CLpro inhibitor 4.
For CC(=O)/C(=N\Nc1ccc(C)cc1)Sc1nncn1C the results were FBA Mtb inh 0, PrPC TRFRET -2, Vc quorum ag -1, GDH-TPI counter -2 and 3CLpro inhibitor -7.
For N#Cc1nc(-c2ccccc2)oc1N1CCCCC1 the results were FBA Mtb inh active, Vc quorum ag 0, GDH-TPI counter 23 and 3CLpro inhibitor -3.
Cc1cc(C(=O)N/N=C/C=C/c2ccc3c(c2)OCO3)n[nH]1 was read as FBA Mtb inh 3, PrPC TRFRET -5, Vc quorum ag 0, GDH-TPI counter 50* and 3CLpro inhibitor -4.
Cc1c(C)c2ccc(OC3CCCCC3=O)cc2oc1=O (stereo not drawn) was read as FBA Mtb inh 153*, PrPC TRFRET 4, Vc quorum ag inactive, GDH-TPI counter 9 and 3CLpro inhibitor -3.
